Where “and” joins values, the source holds several entries; their conditions need not be identical. Identical values can stand only once. Calls of active or inactive are those of the source.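 How the source made its calls: active means inhibition reaching about 16% in any single replicate (limit read from the data); inactive means the rest.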

For this test, the target named is Hexokinase HKDC1 (Homo sapiens) (UniProt Q2TB90). The test is described as follows: compounds lowering human HKDC1 activity – biochemical, single concentration, confirmation (AID 504710). Conditions: recombinant HKDC1, G6PDH/diaphorase/resazurin fluorescence; at 20 µM; hits give high values. A general note: Resazurin is reduced to fluorescent resorufin, in cell work by metabolically active cells.
Hexokinase HKDC1 (Homo sapiens), sequence (Q2TB90 whole entry, looked up): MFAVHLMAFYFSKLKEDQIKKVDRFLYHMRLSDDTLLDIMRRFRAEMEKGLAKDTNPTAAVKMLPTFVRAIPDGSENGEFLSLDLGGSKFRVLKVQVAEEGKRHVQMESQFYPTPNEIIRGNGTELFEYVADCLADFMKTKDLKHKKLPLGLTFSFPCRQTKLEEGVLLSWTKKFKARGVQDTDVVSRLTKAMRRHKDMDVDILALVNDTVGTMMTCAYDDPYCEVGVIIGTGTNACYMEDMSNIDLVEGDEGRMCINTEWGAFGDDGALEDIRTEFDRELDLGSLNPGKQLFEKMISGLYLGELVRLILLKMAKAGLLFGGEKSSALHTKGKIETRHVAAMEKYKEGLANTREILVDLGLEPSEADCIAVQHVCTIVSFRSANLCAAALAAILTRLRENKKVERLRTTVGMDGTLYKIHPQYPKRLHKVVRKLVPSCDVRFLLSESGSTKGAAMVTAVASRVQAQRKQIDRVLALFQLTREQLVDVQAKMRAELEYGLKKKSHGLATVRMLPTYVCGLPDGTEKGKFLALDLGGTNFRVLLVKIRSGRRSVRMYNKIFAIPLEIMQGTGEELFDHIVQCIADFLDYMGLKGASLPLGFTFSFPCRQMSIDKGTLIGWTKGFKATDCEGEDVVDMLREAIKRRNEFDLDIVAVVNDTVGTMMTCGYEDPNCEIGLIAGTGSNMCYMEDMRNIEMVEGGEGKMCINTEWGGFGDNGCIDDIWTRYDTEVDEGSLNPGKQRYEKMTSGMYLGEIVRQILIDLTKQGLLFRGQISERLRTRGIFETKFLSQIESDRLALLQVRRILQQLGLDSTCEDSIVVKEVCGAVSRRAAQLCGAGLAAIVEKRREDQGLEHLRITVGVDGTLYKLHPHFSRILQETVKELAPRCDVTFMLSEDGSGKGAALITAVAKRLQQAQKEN
For orientation: inhibition means the drop in the measured response relative to a control, in per cent. `Cc1nc2c(c(=O)c3ccccc3n2C)c(=O)n1-c1ccccc1`: the inhibition was 56% (active).
The same measure for `COc1ncnc2c1oc1nc(C(C)C)c3c(c12)CC(C)(C)OC3`: 43.5% (active).
In the case of `CCOC(=O)/C=C(\C)Sc1cc(O)c2ccccc2c1O`, the inhibition is 53.6% (active).
For `CC(=O)Nc1ccc(C2=NNC(=Nc3ccc(S(=O)(=O)N4CCOCC4)cc3)SC2)cc1` the value was -234% (inactive).
For `CCOC(=O)C1=C(Cc2ccc(Cl)cc2)C(=O)c2ccccc2C1=O` the value was 39.3% (active); for `NC(=NCCCCCCN=C(N)/N=C(\N)Nc1ccc(Cl)cc1)/N=C(\N)Nc1ccc(Cl)cc1`, 49.3% (active) and 46.4% (active); for `O=c1c2ccccc2nc(/C=C/c2cccnc2)n1CCc1ccccc1`, 38.8% (active).

Values taken from PubChem BioAssay AID504710 (Sanford-Burnham Center for Chemical Genomics, 2011).
